What was measured:
Assay type in all cases: functional
Plasmodium falciparum [1] = test: GSK_TCMDC: Inhibition of Plasmodium falciparum 3D7 in whole red blood cells, using parasite LDH activity as an index of growth. Test compounds present at 2uM
Plasmodium falciparum [2] = test: GSK_TCMDC: Inhibition of Plasmodium falciparum Dd2 in whole red blood cells, using parasite LDH activity as an index of growth. Test compounds present at 2uM
HepG2 = test: GSK_TCMDC: Percent inhibition of human HepG2 cell line. Test compounds present at 10uM.

Row | SMILES | Inhibition (Plasmodium falciparum [1]) [%] | Inhibition (Plasmodium falciparum [2]) [%] | Inhibition (HepG2) [%]
1 | COc1ccc(NC(=O)[C@H](Cc2ccccc2)Nc2cc(C)nc(NCCc3ccccn3)n2)cc1.O=C(O)C(F)(F)F | 99 | 39 | 0
2 | CC1(C)CCCC(=Cc2ccc(Br)cc2)C1(O)Cn1ccnc1 (centres undefined) | 99 | 69 | 7
3 | N#Cc1ccnc(-c2ccc(CNC3CCN(CC4Cn5c(=O)ccc6ccc(F)c4c65)CC3)cc2)c1.O=C(O)C(F)(F)F (centres undefined) | 88 | 41 | 24
4 | O=C(C1CCCC1)N1CCOC(CCN2CCC(c3ccccc3)CC2)(c2ccc(Cl)c(Cl)c2)C1 (centres undefined) | 88 | 77 | 16
5 | CCc1ccc(C2CCN(CCCCNC(=O)c3ccc(NC(=O)c4ccc(Cl)cc4)cc3)CC2)c(OCC(=O)OC)c1 | 95 | 12 | 32
6 | CCCC(C)Nc1nc(C)cc(N[C@@H](Cc2ccccc2)C(=O)NCCOc2ccccc2)n1.O=C(O)C(F)(F)F (some centres undefined) | 100 | 68 | 10
7 | Cc1cc2nc(-c3ccc(/C=C/C(=O)NCc4ccc(Cl)c(Cl)c4)cc3)[nH]c2cc1C | 98 | 83 | 32
8 | O=C(NCCc1cccc(F)c1)c1ccc(N2CCN(c3ccncc3)CC2)cn1.O=C(O)C(F)(F)F | 94 | 7 | 4
9 | O=C(/C=C/c1ccc(Cl)cc1)NCCCCCN1CCC(C(=O)Nc2ccc(Cl)cc2)CC1 | 99 | 0 | 27
10 | CC(Cc1ccc(C(=O)N2CCN(C(=O)c3ccc(CC(C)NCCc4cccc(Cl)c4)cc3)CC2)cc1)NCCc1cccc(Cl)c1 (centres undefined) | 100 | 85 | 99
11 | Fc1ccc(CNc2ncc(-c3ccsc3)c(-c3nccs3)n2)cc1 | 94 | 77 | 7
12 | Cc1ccc(CCC(C)NCC(O)c2cccc(C(F)(F)F)c2)cc1 (centres undefined) | 99 | 98 | 0
13 | Br.CCCc1cccc(OC)c1OCCCON1C(N)=NC(N)=NC1(C)C | 94 | 97 | 65
14 | COc1ccc(CN2CCC(CNCCc3ccccc3Cl)CC2)cc1.O=C(O)C(F)(F)F | 87 | 17 | 36
15 | OC(CNc1ccnc(Nc2cccc(OCCCN3CCOCC3)c2)n1)c1ccccc1 (centres undefined) | 97 | 25 | 48
16 | COc1ccc(OCCn2cc(C(=O)c3ccco3)c3ccccc32)cc1 | 98 | 61 | 17
17 | CCCc1cc(Cc2cnc(N)nc2N)ccc1OCCCCCC(=O)OCC | 97 | 1 | 0
18 | OC1CCN(c2cc(-c3ccccn3)nc(-c3ccccn3)n2)CC1 | 83 | 97 | 43
19 | CNC(=O)c1cc(Nc2nnc(-c3ccc(C)c(S(=O)(=O)NC4CCCCC4)c3)c3ccccc23)ccc1OC | 87 | 61 | 0
20 | Cc1[nH]c2ccc(-c3ccccc3)cc2c(=O)c1Br | 97 | 97 | 0

Row | SMILES | Inhibition (Plasmodium falciparum [1]) [%] | Inhibition (Plasmodium falciparum [2]) [%] | Inhibition (HepG2) [%]
21 | CC(=O)Nc1ccc(CN2CCC(NC(=O)c3ccc(-c4cccc(F)c4)s3)CC2)cc1.O=C(O)C(F)(F)F | 96 | 13 | 6
22 | Cc1cccc2nc(-c3cccc(-c4ccc(C(=O)NCc5ccccc5S(C)(=O)=O)cc4)c3)[nH]c12 | 100 | 27 | 17
23 | COc1cc2c(c(Cl)c1OC)CCN(Cc1ccccc1)CC2c1ccc(C(N)=O)cc1 (centres undefined) | 97 | 60 | 7
24 | Cc1cccnc1CNc1nccc2c(C)c(C)[nH]c12.Cl | 100 | 28 | 27
25 | Cc1cc(NC(=O)Nc2ccc(I)c(OCCN(C)C)c2)ccc1Br.Cl | 100 | 42 | 18
26 | O=C(NCC1CC1)C1CCN(C(c2ccc(Cl)cc2)c2ccc(Cl)cc2)CC1 | 99 | 95 | 3
27 | CCc1nc(N)nc(N)c1-c1cccc(Cl)c1 | 94 | 1 | 60
28 | CCCCCC(C)NC[C@@H](O)[C@H](Cc1ccccc1)NC(=O)c1cc(NCC)cc(N2CCCCS2(=O)=O)c1.Cl (some centres undefined) | 98 | 79 | 3
29 | Cc1cc(N2CCNCC2)c2cc(NC(=O)Nc3ccc(Cl)c(Cl)c3)ccc2n1.Cl | 100 | 86 | 23
30 | CCC(C)NC(=O)Nc1ccc(-c2cccc(-c3nc4cccc(C)c4[nH]3)c2)cc1 (centres undefined) | 100 | 83 | 55
31 | Cc1c(CCc2cccc(F)c2F)[nH]c2ccccc2c1=O | 91 | 90 | 41
32 | OCc1ccc(-c2cncc(Nc3ccc(F)c(Cl)c3)c2)cc1 | 92 | 99 | 2
33 | Oc1ccc(CCNc2nc(N/N=C/C=C/c3ccc(Cl)cc3)nc(N3CCNCC3)n2)cc1 | 98 | 52 | 17
34 | CCCS(=O)(=O)c1nc(S(=O)(=O)c2ccc(Cl)cc2)c(N2CCCCC2)s1 | 87 | 34 | 3
35 | Cl.O=C1CSc2ccc(CNC3CCN(CCc4c(Cl)cnc5ccc(F)cc45)CC3)nc2N1 | 98 | 52 | 21
36 | COc1ccc(CCC(C)N2CC(N)C(c3cn(C)c4cnccc34)C2)cc1.Cl (centres undefined) | 98 | 0 | 5
37 | COc1ccc2nccc([C@@H](O)CN3CCC(NCc4cc5ccc(C#N)cc5[nH]4)CC3)c2c1.O=C(O)C(=O)O | 100 | 39 | 31
38 | COc1cc(F)c2nccc([C@@H](O)CN3CCC(NC(=O)OCc4ccccc4)C(F)C3)c2c1 (some centres undefined) | 99 | 100 | 44
39 | O=C(Nc1ccccc1)N(Cc1ccc(-c2cccc(CNCc3ccc4c(c3)OCO4)c2)cc1)C1CCN(Cc2ccccc2)CC1.O=C(O)C(F)(F)F | 100 | 65 | 29
40 | COc1ccc(NC(=O)Nc2ccc(-c3ccc(-c4nc5ccccc5[nH]4)cc3)cc2)cc1 | 100 | 27 | 22

Row | SMILES | Inhibition (Plasmodium falciparum [1]) [%] | Inhibition (Plasmodium falciparum [2]) [%] | Inhibition (HepG2) [%]
41 | N#CC1(c2ccccc2)CCN(c2nc(NCCCN3CCCC3=O)nc(N3CCCC4CCCCC43)n2)CC1 (centres undefined) | 95 | 92 | 0
42 | Nc1nccc2ccc(-c3ccc4ncccc4c3)cc12.O=C(O)C(F)(F)F | 100 | 100 | 97
43 | OCCN1CCN(c2nc(Nc3cccc(F)c3)c3cnn(-c4ccccc4)c3n2)CC1 | 100 | 76 | 89
44 | NCCNc1ccc([N+](=O)[O-])cc1C(=O)Nc1cccc(Cl)c1 | 85 | 7 | 23
45 | COc1ccc(Cl)cc1N1CCN(CCCNC(=O)c2ccc(-c3nc4cc(Cl)c(C)cc4[nH]3)s2)CC1 | 100 | 97 | 0
46 | COc1ccc(S(=O)(=O)N2CCC(NS(=O)(=O)c3ccc(F)cc3)CC2)cc1 | 80 | 0 | 3
47 | CC1CCCCC1N(C)C1CCN(CCCNC(=O)C=Cc2ccc(Cl)cc2Cl)CC1 (centres undefined) | 100 | 59 | 53
48 | Cc1cc(N(CCCN(C)C)Cc2cc(F)cc(F)c2)nc(Nc2ccc(Cl)cc2)n1 | 99 | 97 | 37
49 | Cc1cc(N2CCCC2)nc(Nc2ccc(NC(=O)c3ccccc3F)cc2)n1 | 98 | 44 | 36
50 | CC(C)(C)c1cc(NC(=O)c2ccc(Cl)c([N+](=O)[O-])c2)cc(C(C)(C)C)c1 | 93 | 7 | 0
51 | Cc1[nH]c2c(C)cccc2c1C1CCN(CCC2CCN(C(=O)/C=C/c3ccc(Cl)c(Cl)c3)CC2)CC1 | 100 | 79 | 67
52 | Fc1ccc(Nc2ccnc3cc(-c4ccc(CN5CCOCC5)o4)ccc23)c(Cl)c1 | 100 | 100 | 42
53 | CS(=O)(=O)Nc1ccc2[nH]cc(C3CCN(CC(O)C4CCN(C(=O)/C=C/c5ccc(Cl)c(Cl)c5)CC4)CC3)c2c1.O=C(O)C(F)(F)F (centres undefined) | 100 | 0 | 28
54 | CN(C)S(=O)(=O)c1ccc(N2CCN(CCC3(c4cccc(F)c4)CCN(C(=O)C(C)(C)C)CC3)CC2)c2nonc12 | 91 | 85 | 8
55 | CCN(CCCN1CCCCC1)c1cc(C)nc(Nc2ccc(Cl)cc2)n1.Cl | 100 | 82 | 23
56 | CCN(C)c1cc(C(=O)N[C@@H](Cc2ccccc2)[C@H](O)CNC(C)(C)c2cccc(OC)c2)cc(N2CCCC2=O)c1 | 100 | 81 | 0
57 | N#Cc1ccc(N/C(=N\c2cccc(Cl)c2Cl)NC2Cc3ccccc3C2)c(O)c1 | 94 | 77 | 15
58 | Cc1cc(CN2CC[C@H](NC(=O)c3ccc(Cl)c(Cl)c3)C2)ccc1OCCCN(C)C.O=C(O)C(F)(F)F | 99 | 35 | 41

Reference: ChEMBL document CHEMBL1157539, “Thousands of chemical starting points for antimalarial lead identification” (Nature, 2010)
